In the supplement of paper PMC7726561:
Whole data set: some 1,100 sequences, median “thermal melting temperature (Tm) of peptide-HLA complex” near 58, cut for the lowest 2% near 42. Shown is part of a subset that was picked to be rich in the lowest values.

Target: HLA-A*02:01
Experiment: thermal melting temperature (Tm) of peptide-HLA complex; higher = more thermostable pHLA complex
Details: C1R-A*02:01
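Further: lysates heated 10 min at 37–73 °C, complexes pulled down with pan-HLA I antibody, peptide signal by DIA-MS relative to 37 °C, Tm where half the complex is unfolded.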

Sequence | thermal melting temperature [°C]
GLDPQGDRSFL | 57
YQLEAEFVGV | 58.7
SIHDVTFQV | 57.4
YQIAEQFRV | 61.3
GLNEEIARV | 64
KQTDLEITV | 57.5
ALGPGVPHI | 58
RLWNETVEL | 63.7
SLYSQVHQI | 60.2
SLAQYLINA | 56.7
FLLLPGPSAA | 47
ALLDQLHTL | 62.5
SLFPGKLEV | 60.4
IQDFEMPTV | 50.9
ALDRDNFEL | 47.8
VLGPKIEAV | 55.5
FLSELTQQL | 59.5
ALADFAELLRA | 62

Sequence | thermal melting temperature [°C]
TLFPGKVHSL | 55.8
RLLDGAFKL | 49.9
SMSADVPLV | 61.3
FVADGIFKA | 41.1
VTTDIQVKV | 47.3
SIAPRMMSV | 48.1
GLPRFGIEMV | 60.1
KLNATNIEL | 51.5
FLSDGTIISV | 57.5
VLIDYQRNV | 60.1
RLAEALPKQSV | 41.8
SQTFVNPHV | 57.8
HLDEAIHVL | 51.9
HLIDDLLAA | 41.1
GLVDKLQAL | 55.6
YLSPDLSKV | 61.9
IAPPVPLKA | 53
YLSGIAHFL | 62
